Among the data in PubChem BioAssay (NCATS) are Potency and outcome values, retold here.

Experiment [1] deals with Protein phosphatase 1D (Homo sapiens) (UniProt O15297). Briefly: RapidFire Mass Spectrometry qHTS Assay for Modulators of WT P53-Induced Phosphatase 1 (WIP1) (AID 1347424). Further: series mostly up to about 63 µM. Put shortly:
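RapidFire MS readout of dephosphorylated VEPPL-S-QETFS product, with 1 uM isotope-labelled peptide standard. Reaction: 10 nM WIP1, 2 uM phosphopeptide substrate, 5 min, room temperature, after 1 h compound preincubation; stopped with 0.5% formic acid.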

The nature of experiment [2]: Primary qHTS for inhibitors of La Crosse Virus (LACV) - induced cell death in SH-SY5Y cells (AID 1508616). Further: potency means the concentration at half of the fitted maximal effect. The method, boiled down:
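Screening measures cell viability in LACV-infected SH-SY5Y cultures. Compound was added before virus (0.01 MOI), and ATP was detected by luminescence 6 days later.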
(In general: In qHTS, concentration-response curves come from the screen itself.)

In experiment [3] the target is Calcium and integrin-binding protein 1 (Homo sapiens) (UniProt Q99828). Briefly: Primary qHTS for Identification of Calcium Integrin Binding Protein 1 (CIB1) Competitor (AID 1508620). Further: top concentration of the series differs between compounds. The method, boiled down: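 Fluorescence polarization competition: GST-tagged CIB1 (1 uM final) preincubated with compound 15 min at room temperature, then FITC-labelled alphaIIb peptide (100 nM final) added. After 15 min at room temperature, polarization read at Ex 480/Em 540.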

Experiment [4] in a line: Primary qHTS for small molecule stabilizers of the endoplasmic reticulum resident proteome: Secreted ER Calcium Modulated Protein (SERCaMP) assay (AID 1508630). Put shortly:
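The SH-SY5Y reporter protocol was run at 3 concentrations up to 38.3 uM (primary) or 11 concentrations (follow-up): 16 h compound, 100 nM thapsigargin for 4 h, then extracellular luciferase luminescence.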

The nature of experiment [5]: A High-Content qHTS Against Drug Library for the Identification of Small Molecules that Inhibit DYT1 Early Onset Primary Dystonia-Associated Cell Pathology (AID 1645839; calls by dose curve; further: series mostly up to about 46 µM). The method, boiled down:
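Cells were seeded and left for 24 h, then dosed with compound alongside tetracycline induction of mutant EGFP-TorsinA. They were incubated for 48 h, fixed in 4% paraformaldehyde, permeabilized and imaged for mislocalization (%pathology) and cell count.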

For experiment [6], the target named is Cytochrome P450 2D6 (Homo sapiens) (UniProt P10635). Briefly: Cytochrome P450 family 2 subfamily D member 6 (CYP2D6) small molecule antagonists: luciferase biochemical (cell-free) qHTS assay (AID 1645840; active means well fitted curve in the direction sought with a large enough effect in the repeat runs; an effect the other way counts as inactive or inconclusive; further: series mostly up to about 57 µM; nearly all actives have a fitted effect of over 55% in size). Put shortly:
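P450-Glo CYP2D6 system: proluciferin substrate converted by enzyme to luciferin, read by luminescence proportional to activity. Enzyme-substrate mix with compound 10 min at room temperature, then NADPH regeneration 1 h before detection reagent.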

Experiment [7] deals with Cytochrome P450 2C9 (Homo sapiens) (UniProt P11712). As to the kind of experiment: Cytochrome P450 family 2 subfamily C member 9 (CYP2C9) small molecule antagonists: luciferase biochemical (cell-free) qHTS assay (AID 1645842; active means well fitted curve in the direction sought with a large enough effect in the repeat runs; an effect the other way counts as inactive or inconclusive; further: series mostly up to about 57 µM; nearly all actives have a fitted effect of over 55% in size). Put shortly: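 P450-Glo CYP2C9 system: proluciferin substrate with enzyme in mix containing 0.4% BSA, 10 min at room temperature, then NADPH regeneration solution added and incubated 1 h at 37C. Detection reagent stopped reaction; luminescence read after 20 min as RLU.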

Experiment [8] is described as follows: Primary qHTS for inhibitors of nuclear receptor binding SET domain protein 2 (NSD2) in an isogenic RCH-ACV NSD2 p.E1099K mutant (9B) (AID 1645876). Further: nearly all actives have a fitted effect of over 70% in size. Further: potency means the concentration at half of the fitted maximal effect.
The nature of experiment [9]: Primary qHTS for inhibitors of nuclear receptor binding SET domain protein 2 (NSD2) in an RCH-ACV wild type WT cells (2C) (AID 1645877). Further: nearly all actives have a fitted effect of over 70% in size. Further: potency means the concentration at half of the fitted maximal effect.
For experiment [10], the target named is Protein phosphatase 1D (Homo sapiens) (UniProt O15297). As to the kind of experiment: Rhodamine-PBP qHTS Assay for Modulators of WT P53-Induced Phosphatase 1 (WIP1) (AID 1347425). Put shortly:
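5 nM WIP1 + 10 uM Rh-PBP, 50 mM Tris pH 7.5, 30 mM MgCl2, 1 mM TCEP, 0.1 mM EGTA, BSA; cpds pinned, 1 hr RT; + 10 uM phosphopeptide; fluorescence 1-min reads x 11 min; delta = f1 - f0.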

The target of experiment [11] is Cytochrome P450 3A4 (Homo sapiens) (UniProt P08684). Briefly: Cytochrome P450 family 3 subfamily A member 4 (CYP3A4) small molecule antagonists: luciferase qHTS assay (AID 1645841; active means well fitted curve in the direction sought with a large enough effect in the repeat runs; an effect the other way counts as inactive or inconclusive; further: nearly all actives have a fitted effect of over 45% in size). Put shortly:
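P450-Glo CYP3A4 enzyme with proluciferin substrate preincubated 10 min with compound at room temperature, then NADPH regeneration 1 h. Luciferin detection reagent added for 20 min; luminescence recorded. Ketoconazole positive control.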

Several values for one entry are separate records, joined by “and”; a condition that tells them apart may be missing. Identical values can stand only once. Records with an inconclusive call do not appear. Activity calls are given as the source filed them. Unless noted, the call rests on the fitted dose curve; in most records, active means well fitted curve in the direction sought with a large enough effect; inconclusive means small, poorly fitted or top-dose-only effect, or another doubt; inactive means no such curve, though single readings can be large; an effect the other way counts as inactive or inconclusive.

Protein phosphatase 1D (Homo sapiens), sequence (O15297 whole entry, looked up): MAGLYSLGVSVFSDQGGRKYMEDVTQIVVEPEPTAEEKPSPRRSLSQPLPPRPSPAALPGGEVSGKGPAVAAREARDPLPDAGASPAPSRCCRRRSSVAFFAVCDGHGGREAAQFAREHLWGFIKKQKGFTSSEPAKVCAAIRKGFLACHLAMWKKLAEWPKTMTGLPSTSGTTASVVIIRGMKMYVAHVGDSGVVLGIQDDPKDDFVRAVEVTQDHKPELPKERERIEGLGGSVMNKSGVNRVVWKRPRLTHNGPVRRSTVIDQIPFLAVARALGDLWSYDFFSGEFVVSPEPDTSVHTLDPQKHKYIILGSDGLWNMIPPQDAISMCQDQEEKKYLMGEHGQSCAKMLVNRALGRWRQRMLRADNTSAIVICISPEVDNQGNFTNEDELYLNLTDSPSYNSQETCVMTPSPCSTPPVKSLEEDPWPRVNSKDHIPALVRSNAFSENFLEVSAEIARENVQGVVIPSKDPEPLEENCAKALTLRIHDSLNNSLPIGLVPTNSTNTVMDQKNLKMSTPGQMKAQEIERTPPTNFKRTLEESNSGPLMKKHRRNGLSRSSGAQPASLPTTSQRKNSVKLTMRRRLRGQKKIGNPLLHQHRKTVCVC
Calcium and integrin-binding protein 1 (Homo sapiens), sequence (Q99828 whole entry, looked up): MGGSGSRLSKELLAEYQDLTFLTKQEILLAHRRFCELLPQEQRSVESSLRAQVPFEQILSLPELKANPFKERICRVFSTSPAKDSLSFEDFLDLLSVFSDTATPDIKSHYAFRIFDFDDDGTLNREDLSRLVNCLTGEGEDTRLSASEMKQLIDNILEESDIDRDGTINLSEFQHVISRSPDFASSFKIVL
Cytochrome P450 2D6 (Homo sapiens), sequence (P10635 whole entry, looked up): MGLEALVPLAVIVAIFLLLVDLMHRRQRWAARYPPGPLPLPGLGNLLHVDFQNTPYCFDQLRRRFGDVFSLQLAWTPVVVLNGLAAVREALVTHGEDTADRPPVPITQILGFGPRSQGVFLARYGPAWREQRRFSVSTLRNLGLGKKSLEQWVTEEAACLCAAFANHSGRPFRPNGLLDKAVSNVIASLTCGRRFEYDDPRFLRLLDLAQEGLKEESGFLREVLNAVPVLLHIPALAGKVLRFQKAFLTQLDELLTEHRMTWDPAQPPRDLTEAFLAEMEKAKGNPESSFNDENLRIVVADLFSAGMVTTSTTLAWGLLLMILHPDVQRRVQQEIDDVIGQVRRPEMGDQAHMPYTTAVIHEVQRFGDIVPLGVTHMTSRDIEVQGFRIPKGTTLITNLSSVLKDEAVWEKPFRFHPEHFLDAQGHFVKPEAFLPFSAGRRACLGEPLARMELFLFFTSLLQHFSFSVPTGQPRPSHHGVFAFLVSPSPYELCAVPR
Cytochrome P450 2C9 (Homo sapiens), sequence (P11712 whole entry, looked up): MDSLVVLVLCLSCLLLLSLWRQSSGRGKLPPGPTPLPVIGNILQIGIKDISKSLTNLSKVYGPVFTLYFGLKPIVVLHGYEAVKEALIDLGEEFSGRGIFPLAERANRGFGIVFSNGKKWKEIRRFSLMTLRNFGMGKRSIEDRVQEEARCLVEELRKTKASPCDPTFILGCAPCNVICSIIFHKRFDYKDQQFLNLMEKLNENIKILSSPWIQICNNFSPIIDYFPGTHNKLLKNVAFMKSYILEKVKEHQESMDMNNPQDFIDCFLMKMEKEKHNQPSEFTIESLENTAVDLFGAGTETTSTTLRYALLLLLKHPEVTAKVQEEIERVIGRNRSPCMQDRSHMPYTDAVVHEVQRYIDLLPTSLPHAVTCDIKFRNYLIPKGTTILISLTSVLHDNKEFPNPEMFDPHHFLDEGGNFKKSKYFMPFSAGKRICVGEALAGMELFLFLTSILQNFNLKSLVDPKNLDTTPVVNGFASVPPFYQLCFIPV
Cytochrome P450 3A4 (Homo sapiens), sequence (P08684 whole entry, looked up): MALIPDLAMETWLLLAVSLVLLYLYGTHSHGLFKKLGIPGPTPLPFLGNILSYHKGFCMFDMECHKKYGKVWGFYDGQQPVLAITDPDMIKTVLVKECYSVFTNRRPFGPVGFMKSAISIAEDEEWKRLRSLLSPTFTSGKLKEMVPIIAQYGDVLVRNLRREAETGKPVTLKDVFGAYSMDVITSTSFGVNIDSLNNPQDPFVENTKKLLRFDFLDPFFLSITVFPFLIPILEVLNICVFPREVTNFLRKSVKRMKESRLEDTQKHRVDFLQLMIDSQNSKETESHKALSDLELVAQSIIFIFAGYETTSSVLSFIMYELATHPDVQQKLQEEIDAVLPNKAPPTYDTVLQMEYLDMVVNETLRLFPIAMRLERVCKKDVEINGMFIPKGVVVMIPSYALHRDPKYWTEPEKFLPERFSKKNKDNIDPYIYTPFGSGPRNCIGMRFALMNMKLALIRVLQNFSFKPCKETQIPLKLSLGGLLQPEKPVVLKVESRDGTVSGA

With `CN(C)C(=O)COC(=O)Cc1ccc(OC(=O)c2ccc(N=C(N)N)cc2)cc1`, the Potency result in experiment [1], in experiment [2], in [3], in [4], in experiment [5] and in experiment [6] was “inactive” in each case. The Potency result in experiment [7], in [8] and in experiment [9] was “inactive” each time.
With `CC[C@]1(O)C[C@H]2CN(CCc3c([nH]c4ccccc34)[C@@](C(=O)OC)(c3cc4c(cc3OC)N(C=O)[C@H]3[C@@](O)(C(=O)OC)[C@H](OC(C)=O)[C@]5(CC)C=CCN6CC[C@]43[C@@H]65)C2)C1`, the Potency entry in experiment [1], in experiment [3], in [4], in [5] and in experiment [7] was “inactive” throughout. Moreover, the Potency was 0.1 µM (active) in experiment [2]; 7.5 nM (active) and 59 nM (active) in experiment [8]; 6.7 nM (active) and 29.5 nM (active) in [9].
As to `Cc1cc2cc3c(C)cc(=O)oc3c(C)c2o1`, in experiment [10], the compound was classed as inactive. Also, the Potency entry in [2], in experiment [3], in experiment [4], in experiment [5], in experiment [6] and in experiment [7] was “inactive” in each case. The Potency result in experiment [8] and in experiment [9] was “inactive” throughout.
With `NC(=O)Cc1cccc(C(=O)c2ccccc2)c1N`, the outcome in experiment [10] was inactive. The Potency entry in experiment [2], in experiment [3], in experiment [4], in experiment [5], in experiment [6] and in experiment [7] was “inactive” throughout.
`NS(=O)(=O)c1cc(C(=O)O)c(NCc2ccco2)cc1Cl`: the result in [10] was inactive. The Potency entry in experiment [2], in experiment [3], in experiment [4], in experiment [5], in [8] and in [9] was “inactive” throughout.
Regarding `Nc1cc(C(Cl)=C(Cl)Cl)c(S(N)(=O)=O)cc1S(N)(=O)=O`, the Potency result in experiment [1], in experiment [2], in experiment [3], in [4], in [5] and in experiment [6] was “inactive” in each case. Besides, the Potency entry in experiment [8] and in experiment [9] was “inactive” in each case.
Consider `O=C(NCCO[N+](=O)[O-])c1cccnc1`, for which the Potency entry in experiment [1], in experiment [2], in experiment [3], in experiment [5], in experiment [6] and in experiment [7] was “inactive” each time. Also, the Potency entry in experiment [8] and in experiment [9] was “inactive” each time.
Consider `O=C(NCC1CCCCN1)c1cc(OCC(F)(F)F)ccc1OCC(F)(F)F` (configuration not stated), for which the Potency result in experiment [1], in experiment [2], in experiment [3], in [5], in experiment [7] and in experiment [8] was “inactive” throughout. Besides, the Potency result in experiment [9] is “inactive”.
As for `CCCS(=O)c1ccc2nc(NC(=O)OC)[nH]c2c1` (configuration not stated), the Potency result in experiment [1], in [2], in experiment [3], in experiment [4] and in experiment [7] was “inactive” each time. Also, in experiment [11], the compound was classed as inactive. For the same compound, the Potency was 4.22 µM (active) and 8.17 µM (active) in experiment [8]; 2.66 µM (active) and 18.6 µM (active) and 4.09 µM (active) in experiment [9].
For `Cc1cc2c(s1)Nc1ccccc1N=C2N1CCN(C)CC1`, the Potency result in experiment [1], in experiment [2], in [3], in experiment [4], in experiment [6] and in experiment [7] was “inactive” each time. Moreover, the Potency in [9] is 23.5 µM (active).
Regarding `N=C(N=C(N)N)N1CCOCC1`, the Potency result in [1], in [2], in experiment [3], in experiment [4], in experiment [5] and in [6] was “inactive” throughout. Besides, the Potency entry in [7], in experiment [8] and in [9] was “inactive” in each case.
